Assay results published in PubChem BioAssay AID1159580 (chemical genetic matrix, 2015).
Several values for one entry are separate records, joined by “and”; a condition that tells them apart may be missing. Equal entries are not always repeated. Screen size: about 5,500 compounds; about 2,000 (36%) were called active. About 18% were inconclusive and are not listed. Cut-off read from the data, not from the text of the source: active = normalized growth mostly below about 0.91 (no sharp cut-off); inconclusive = no clear call, values can overlap the other calls; inactive = mostly above about 0.92. The list shows a part of the results.

Assay: chemical genetic growth profiling, strain panel (AID 1159580);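 note: tested at 20 µM; growth read once vehicle control cultures reached saturation at 30 °C; 1 = growth at the plate median or of vehicle wells; lower values mean less growth of the strain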
Details: S. cerevisiae deletion strains, growth OD

Measured: normalized growth

COc1cc(OC)c2c(c1Cl)OC1(C2=O)C(O)=CC(=O)CC1C (stereo unspecified)
inactive: locus YAL021C, strain ccr4, active compounds read low 1.02 | locus YAL026C, strain drs2, active compounds read low 1.01 | locus YAL030W, strain snc1, active compounds read low 1.01 | locus YBL061C, strain skt5, active compounds read low 1.01 | locus YBR009C, strain hhf1, active compounds read low 1.01 | locus YBR021W, strain FUR4, active compounds read low 1.04 | locus YBR023C, strain chs3, active compounds read low 1.01 | locus YBR171W, strain sec66, active compounds read low 1.03 | locus YBR229C, strain ROT2, active compounds read low 1.02 | locus YBR231C, strain swc5, active compounds read low 1.01 | locus YBR279W, strain paf1, active compounds read low 1.01 | locus YCL011C, strain gbp2, active compounds read low 1.02 | locus YCL016C, strain dcc1, active compounds read low 1.01 | locus YCL029C, strain bik1, active compounds read low 1.01 | locus YCL061C, strain MRC1, active compounds read low 1.01 | locus YCL069W, strain vba3, active compounds read low 1.01 | locus YCR088W, strain abp1, active compounds read low 1.01 | locus YDL005C, strain med2, active compounds read low 1.01 | locus YDL035C, strain GPR1, active compounds read low 1.04 | locus YDL040C, strain nat1, active compounds read low 1.01 | locus YDL074C, strain BRE1, active compounds read low 1.07 | locus YDL101C, strain DUN1, active compounds read low 1.03 | locus YDL134C, strain PPH21, active compounds read low 1.01 | locus YDL185W, strain tfp1, active compounds read low 0.981 | locus YDL192W, strain arf1, active compounds read low 1.02 | locus YDR001C, strain nth1, active compounds read low 1.01 | locus YDR069C, strain doa4, active compounds read low 1.01 | locus YDR101C, strain arx1, active compounds read low 1.02 | locus YDR137W, strain rgp1, active compounds read low 1.02 | locus YDR159W, strain sac3, active compounds read low 1.02 | locus YDR162C, strain NBP2, active compounds read low 1.05 | locus YDR195W, strain ref2 1.03 | locus YDR297W, strain sur2, active compounds read low 1.01 | locus YDR318W, strain mcm21, active compounds read low 1 | locus YDR334W, strain swr1, active compounds read low 1.01 | locus YDR335W, strain msn5, active compounds read low 1.02 | locus YDR388W, active compounds read low 1.01 | locus YDR392W, strain spt3, active compounds read low 1.01 | locus YDR502C, strain sam2, active compounds read low 0.986 | locus YEL003W, strain gim4, active compounds read low 1.01 | locus YEL037C, strain rad23, active compounds read low 1 | locus YEL061C, strain CIN8 (second series), active compounds read low 1.01 | locus YER015W, strain faa2, active compounds read low 1.01 | locus YER016W, strain bim1, active compounds read low 1.02 | locus YER110C, active compounds read low 0.977 | locus YER111C, strain swi4, active compounds read low 1.01 | locus YER155C, strain BEM2 (second series), active compounds read low 1.03 | locus YER155C, strain BEM2, active compounds read low 1.02 | locus YER167W, strain BCK2, active compounds read low 1.02 | locus YFR010W, strain ubp6, active compounds read low 1.01 | locus YGL078C, strain dbp3, active compounds read low 0.978 | locus YGL086W, strain mad1, active compounds read low 1.01 | locus YGL167C, strain pmr1, active compounds read low 1.02 | locus YGL173C, strain kem1, active compounds read low 1.01 | locus YGL227W, strain vid30, active compounds read low 1.01 | locus YGL240W, strain doc1, active compounds read low 1 | locus YGL248W, strain PDE1, active compounds read low 1.02 | locus YGL253W, strain hxk2, active compounds read low 1.01 | locus YGR135W, strain pre9, active compounds read low 0.983 | locus YGR252W, strain gcn5, active compounds read low 0.915 | locus YHR013C, strain ard1, active compounds read low 1.03 | locus YHR027C, strain rpn1, active compounds read low 1.01 | locus YHR030C, strain SLT2, active compounds read low 1.02 and 0.99 | locus YHR079C, strain IRE1 (second series), active compounds read low 0.979 | locus YHR079C, strain IRE1, active compounds read low 0.997 | locus YHR094C, strain hxt1, active compounds read low 0.983 | locus YHR129C, strain ARP1, active compounds read low 1.02 | locus YHR142W, strain chs7, active compounds read low 1.02 | locus YHR200W, strain rpn10, active compounds read low 0.999 | locus YIL066C, strain RNR3, active compounds read low 1.07 | locus YIL073C, strain SPO22, active compounds read low 1 | locus YIL125W, strain kgd1, active compounds read low 0.99 | locus YIR030C, strain dcg1, active compounds read low 1.01 | locus YJL092W, strain hpr5, active compounds read low 1.01 | locus YJL095W, strain BCK1 (second series), active compounds read low 1 | locus YJL095W, strain BCK1, active compounds read low 1.04 and 0.978 | locus YJL115W, strain asf1, active compounds read low 1 | locus YJL129C, strain trk1, active compounds read low 1.02 | locus YJL134W, strain LCB3, active compounds read low 1.02 | locus YJL154C, strain vps35, active compounds read low 1.02 | locus YJL164C, strain tpk1, active compounds read low 1.01 | locus YJL166W, strain qcr8, active compounds read low 1.01 | locus YJL168C, strain set2, active compounds read low 0.977 | locus YJL187C, strain SWE1 (second series), active compounds read low 1.03 | locus YJL187C, strain SWE1, active compounds read low 1.01 | locus YJR066W, strain TOR1, active compounds read low 0.9
